Test results reported in PubChem BioAssay (Tox21).
Inconclusive results are not listed. Active and inactive are the calls of the source. Calls come from the whole dose curve; as a rule, active = well fitted curve in the direction sought with a large enough effect in the repeat runs; inconclusive = weak or mixed curves; inactive = no such curve, though single readings can be large; an effect the other way counts as inactive or inconclusive.

Legend:
[1] = qHTS RealTime-Glo MT Cell Viability Assay in HEK293 cells - 0 hour (AID 1224880); conditions: RealTime-Glo luminescence; series mostly up to 76.8 µM; note: top concentration of the series differs between compounds; nearly all actives have a fitted effect of over 45% in size
How it was run: (§1)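 HEK293 cells mixed with RealTime-Glo reagents (NanoLuc plus cell-permeant prosubstrate) at 600 cells/well, preincubated 5 h at 37 C/5% CO2, then given 23 nL compound in DMSO. Nonlytic luminescence from viable cells was read at 0, 8, 16, 24, 32 and 40 h.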

[2] = A CellTox Green Cytotoxicity Assay to monitor cytotoxicity in HEK293 cells - 32 hour (AID 1224881); conditions: CellTox Green fluorescence; series mostly up to 76.8 µM; note: nearly all actives have a fitted effect of over 40% in size
How it was run: (§2)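 HEK293 cells premixed with CellTox Green dye were seeded at 600 cells/well and left 5 h at 37 C/5% CO2 before pin transfer of 23 nL compound in DMSO. Fluorescence from dye bound to dead-cell DNA was read during 40 h treatment.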

[3] = A CellTox Green Cytotoxicity Assay to monitor cytotoxicity in HepG2 cells - 0 hour (AID 1224882); conditions: CellTox Green fluorescence; series mostly up to 76.8 µM; note: nearly all actives have a fitted effect of over 35% in size
How it was run: (§3)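 HepG2 cells were seeded together with the CellTox Green dye at 600 cells/well, left 5 h at 37 C/5% CO2, then given compounds in DMSO. Fluorescence from dye bound to dead-cell DNA was read repeatedly over 40 h of treatment at 37 C.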

[4] = A CellTox Green Cytotoxicity Assay to monitor cytotoxicity in HEK293 cells - 8 hour (AID 1224884); conditions: CellTox Green fluorescence; series mostly up to 76.8 µM; note: nearly all actives have a fitted effect of over 35% in size
How it was run: as §2

[5] = qHTS RealTime-Glo MT Cell Viability Assay in HEK293 cells - 24 hour (AID 1224886); conditions: RealTime-Glo luminescence; series mostly up to 76.8 µM; note: nearly all actives have a fitted effect of over 50% in size; note: potency is the fitted concentration of half-maximal effect
How it was run: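 Tox21 10K qHTS, HEK293, 600 cells/well, RealTime-Glo reagent co-dispensed with cells; 5 h preincubation, compound by pintool, 37 C, luminescence at 0–40 h.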

[6] = qHTS RealTime-Glo MT Cell Viability Assay in HEK293 cells - 8 hour (AID 1224887); conditions: RealTime-Glo luminescence; series mostly up to 76.8 µM; note: top concentration of the series differs between compounds; nearly all actives have a fitted effect of over 50% in size
How it was run: as §1

[7] = A CellTox Green Cytotoxicity Assay to monitor cytotoxicity in HEK293 cells - 16 hour (AID 1224888); conditions: CellTox Green fluorescence; series mostly up to 76.8 µM; note: nearly all actives have a fitted effect of over 35% in size
How it was run: as §2

[8] = qHTS RealTime-Glo MT Cell Viability Assay in HepG2 cells - 0 hour (AID 1224889); conditions: RealTime-Glo luminescence; series mostly up to 76.8 µM; note: nearly all actives have a fitted effect of over 50% in size
How it was run: (§4)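 Cells + NanoLuc/prosubstrate dispensed (600 cells/well) → 5 h at 37 C/5% CO2 → compounds in DMSO transferred → 40 h incubation at 37 C, luminescence read at 0, 8, 16, 24, 32, 40 h.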

[9] = qHTS RealTime-Glo MT Cell Viability Assay in HepG2 cells - 16 hour (AID 1224885); conditions: RealTime-Glo luminescence; series mostly up to 76.8 µM; note: nearly all actives have a fitted effect of over 50% in size
How it was run: as §4

[10] = A CellTox Green Cytotoxicity Assay to monitor cytotoxicity in HepG2 cells - 32 hour (AID 1224883); conditions: CellTox Green fluorescence; series mostly up to 76.8 µM; note: nearly all actives have a fitted effect of over 50% in size; note: potency is the fitted concentration of half-maximal effect
How it was run: as §3

Measured: Potency

CCOC(=O)Cn1c(=O)sc2cccc(Cl)c21
not listed: [9] | [10]
inactive: all other assays above

CCN1CCN(c2cc3c(cc2F)c(=O)c(C(=O)O)cn3C2CC2)CC1
not listed: [8] | [10]
inactive: all other assays above

CNc1ncnc2nc[nH]c12
not listed: [10]
inactive: all other assays above

CCCCCCCCC=O
not listed: [10]
inactive: all other assays above

CO[Si](OC)(OC)OC
not listed: [10]
inactive: all other assays above

CN(C)N=Nc1ccccc1
not listed: [10]
inactive: all other assays above

CC1CCN(CCCC(=O)c2ccc(F)cc2)CC1
not listed: [8] | [10]
inactive: all other assays above

CC(C)=CCC/C(C)=C/C(=O)O
not listed: [10]
inactive: all other assays above

CCC(=O)/C=C/c1ccc(OC)cc1
not listed: [10]
inactive: all other assays above

O=S(=O)(c1cccc2cnccc12)N1CCCNCC1
not listed: [10]
inactive: all other assays above

C=C(C)[C@@H]1CCC2=CC(=O)C[C@@H](C)[C@]2(C)C1
not listed: [10]
inactive: all other assays above

CC/C=C\CCCCO
not listed: [10]
inactive: all other assays above

c1cc(CN2CCCCC2)cc(OCCCNc2nc3ccccc3s2)c1
active: [10] 23.9 µM | [5] 9.52 µM
not listed: [6] | [9]
inactive: all other assays above

OCCCCCCO
not listed: [3] | [8]
inactive: all other assays above

C1=C\CC/C=C\CC/C=C\CC/1
not listed: [10]
inactive: all other assays above

CC1=CC(C)C(C=O)C(C)C1 (stereo not given)
not listed: [3]
inactive: all other assays above

O=c1[nH]c2ccccc2c(=O)n1CCCl
not listed: [10]
inactive: all other assays above

CC(C)(C)N(CCO)CCO
not listed: [3] | [8]
inactive: all other assays above

C=CCOCC(O)CS(=O)(=O)O (stereo not given)
not listed: [3] | [8]
inactive: all other assays above

C=CC(=O)OCCCCCC
not listed: [10]
inactive: all other assays above

CC(=O)O[C@H](CC(=O)[O-])C[N+](C)(C)C
not listed: [10]
inactive: all other assays above

CC(C)(O)c1ccccc1
not listed: [3]
inactive: all other assays above

CN(C)CCOC(c1ccc(Cl)cc1)c1ccccn1 (stereo not given)
not listed: [3]
inactive: all other assays above

NC(=O)c1c(Cl)cccc1Cl
not listed: [3]
inactive: all other assays above

CC/C=C\C#N
not listed: [3]
inactive: all other assays above

N#CCc1ccccc1[N+](=O)[O-]
not listed: [2]
inactive: all other assays above

O=C(O)/C=C/c1ccc(/C=C/C(=O)O)cc1
not listed: [3]
inactive: all other assays above

CC(C)c1ccc2oc3nc(N)c(C(=O)O)cc3c(=O)c2c1
not listed: [3]
inactive: all other assays above
